According to PubChem BioAssay (NCATS):
Records with an inconclusive call do not appear. Active and inactive are the calls of the source. Calls come from the whole dose curve; as a rule, active = well fitted curve in the direction sought with a large enough effect; inconclusive = small, poorly fitted or top-dose-only effect, or another doubt; inactive = no such curve, though single readings can be large; an effect the other way counts as inactive or inconclusive.

Columns and labels:
[1] = qHTS of pediatric cancer cell lines to identify multiple opportunities for drug repurposing: Confirmatory screen for SJ-GBM2 cells (AID 1347116); note: nearly all actives have a fitted effect of over 60% in size; note: potency is the fitted concentration of half-maximal effect
Method in brief: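 Viability measured as metabolically active cells via CellTiter-Glo luminescence following 48 hours of compound exposure, 11-point dilutions in confirmatory testing. 500-1,000 cells/well plated 5 hours before dosing; controls were DMSO and 2.3 µM bortezomib.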

[2] = qHTS of pediatric cancer cell lines to identify multiple opportunities for drug repurposing: Confirmatory screen for BT-37 cells (AID 1347117); note: nearly all actives have a fitted effect of over 55% in size; note: potency is the fitted concentration of half-maximal effect
Method in brief: (§1)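 Cells (500-1,000/well) in growth media were settled 5 h at 37 degrees C, then given compounds for 48 h. Viability was read as CellTiter-Glo luminescence. Primary runs used MIPE at 11 points (0.78 nM-46 µM) and NPC at 8 points (0.59 nM-46 µM); follow-ups used 11 points.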

[3] = qHTS of pediatric cancer cell lines to identify multiple opportunities for drug repurposing: Confirmatory screen for TC32 cells (AID 1347118);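 note: cells exposed to compound for 48 h before the read; nearly all actives have a fitted effect of over 65% in size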; note: potency is the fitted concentration of half-maximal effect
Method in brief: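 Measured quantity: luminescence from CellTiter-Glo, reflecting metabolically active TC32 cells following 48 h of compound. Curves came straight from multi-point titrations, with 8 or 11 points in primary and 11 in confirmatory screening.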

[4] = qHTS of pediatric cancer cell lines to identify multiple opportunities for drug repurposing: Confirmatory screen for U-2 OS cells (AID 1347122); note: nearly all actives have a fitted effect of over 65% in size; note: potency is the fitted concentration of half-maximal effect
Method in brief: as §1

[5] = qHTS of pediatric cancer cell lines to identify multiple opportunities for drug repurposing: Confirmatory screen for Rh41 cells (AID 1347123);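 note: 48 h compound exposure; nearly all actives have a fitted effect of over 60% in size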; note: potency is the fitted concentration of half-maximal effect
Method in brief: as §1

[6] = qHTS of pediatric cancer cell lines to identify multiple opportunities for drug repurposing: Confirmatory screen for RD cells (AID 1347124);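 note: cells exposed to compound for 48 h before viability readout; nearly all actives have a fitted effect of over 65% in size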; note: potency is the fitted concentration of half-maximal effect
Method in brief: as §1

[7] = qHTS of pediatric cancer cell lines to identify multiple opportunities for drug repurposing: Confirmatory screen for Rh18 cells (AID 1347125); note: nearly all actives have a fitted effect of over 55% in size; note: potency is the fitted concentration of half-maximal effect
Method in brief: as §1

[8] = qHTS of pediatric cancer cell lines to identify multiple opportunities for drug repurposing: Confirmatory screen for Rh30 cells (AID 1347126); note: nearly all actives have a fitted effect of over 55% in size; note: potency is the fitted concentration of half-maximal effect
Method in brief: as §1

[9] = qHTS of pediatric cancer cell lines to identify multiple opportunities for drug repurposing: Confirmatory screen for Saos-2 cells (AID 1347127); note: nearly all actives have a fitted effect of over 60% in size; note: potency is the fitted concentration of half-maximal effect
Method in brief: as §1

[10] = qHTS of pediatric cancer cell lines to identify multiple opportunities for drug repurposing: Confirmatory screen for OHS-50 cells (AID 1347128);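 note: compound exposure lasted 48 h at 37 degrees C; nearly all actives have a fitted effect of over 55% in size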; note: potency is the fitted concentration of half-maximal effect
Method in brief: as §1

[11] = qHTS of pediatric cancer cell lines to identify multiple opportunities for drug repurposing: Confirmatory screen for SK-N-SH cells (AID 1347129);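 note: cells exposed to compound for 48 h before viability read; nearly all actives have a fitted effect of over 60% in size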; note: potency is the fitted concentration of half-maximal effect
Method in brief: as §1

[12] = test system: Zika virus NS2B-NS3 protease (unlinked complex); test: Confirmatory screen GU AMC qHTS for Zika virus inhibitors (AID 1347153); note: nearly all actives have a fitted effect of over 70% in size
Method in brief: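 Unlinked enzyme 25 nM, Tris pH 8.0/0.01% Tween 20; cpd 15 min RT, dark; + AMC substrate 10 µM (Km 18.3 µM); 340/450 nm read at t0 and 15 min; % inhibition → 4-param fit.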

[13] = qHTS of pediatric cancer cell lines to identify multiple opportunities for drug repurposing: Confirmatory screen for control Hh wild type fibroblast cells (AID 1347121); note: nearly all actives have a fitted effect of over 70% in size
Method in brief: as §1

[14] = test system: Zika virus NS2B-NS3 protease; test: Primary screen GU AMC qHTS for Zika virus inhibitors (AID 1347154); note: nearly all actives have a fitted effect of over 70% in size; note: potency is the fitted concentration of half-maximal effect
Method in brief: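 Unlinked Zika NS2B hydrophilic domain/NS3 protease domain noncovalent complex (25 nM final) in 10 mM Tris-HCl pH 8.0, 0.01% Tween 20, with AMC peptide substrate. Fluorescence (ex 340, em 450 nm) change over 15 min, room temperature; percent inhibition fitted to 4-parameter Hill equation.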

[15] = qHTS of pediatric cancer cell lines to identify multiple opportunities for drug repurposing: Confirmatory screen for MG 63 (6-TG R) cells (AID 1347119); note: nearly all actives have a fitted effect of over 55% in size; note: potency is the fitted concentration of half-maximal effect
Method in brief: as §1

Measured: Potency

Cc1ccc(C(=O)Nc2cccc(C(F)(F)F)c2)cc1-c1ccc2nc(NCCN3CCOCC3)ncc2c1
inactive: [11] | [12]
active: [1] 13.1 µM | [2] 4.14 µM | [3] 6.57 µM | [4] 4.14 µM | [5] 5.85 µM | [6] 7.37 µM | [7] 7.37 µM | [8] 5.22 µM | [9] 8.27 µM | [10] 8.27 µM

OCCCNc1cc(-c2ccnc(Nc3cccc(Cl)c3)n2)ccn1
active: [1] 0.369 µM | [2] 0.261 µM | [3] 0.165 µM | [5] 0.0522 µM | [8] 0.414 µM | [9] 0.261 µM | [10] 0.329 µM | [11] 0.148 µM
inactive: [13] | [14]

CNC(=O)c1ccc(N2C(=S)N(c3cnc(C#N)c(C(F)(F)F)c3)C(=O)C23CCC3)cc1F
not listed: [12] | [13] | [15]
inactive: all other assays above

CNC(=O)c1nn(C)c2c1C(C)(C)Cc1cnc(Nc3ccc(N4CCN(C)CC4)cc3)nc1-2
inactive: [13] | [14]
active: [1] 0.657 µM | [2] 1.04 µM | [3] 1.65 µM | [4] 1.31 µM | [5] 3.29 µM | [6] 0.233 µM | [7] 4.65 µM | [8] 0.928 µM | [10] 5.85 µM | [11] 1.18 µM

COc1cccc2nc(-c3cccs3)nc(NN3C(=O)C=C(C)C3=O)c12
active: [1] 7.37 µM | [2] 1.04 µM | [3] 0.737 µM | [15] 2.93 µM | [4] 1.85 µM | [5] 0.827 µM | [7] 20.8 µM | [8] 3.69 µM | [9] 2.93 µM | [11] 2.96 µM
inactive: [14]

C=CC(=O)Nc1cc2c(Nc3ccc(F)c(Cl)c3)ncnc2cc1C#CC(C)(C)N1CCN(C)CC1
active: [1] 6.03 µM | [2] 3.02 µM | [3] 3.02 µM | [15] 4.27 µM | [4] 4.79 µM | [5] 2.69 µM | [6] 6.03 µM | [7] 6.03 µM | [8] 3.8 µM | [9] 4.27 µM | [10] 6.03 µM | [11] 4.29 µM

NCC(=O)Nc1ccc(-n2nc(C(F)(F)F)cc2-c2ccc3c(ccc4ccccc43)c2)cc1
active: [1] 3.29 µM | [2] 2.93 µM | [3] 1.47 µM | [4] 0.0261 µM | [5] 7.37 µM | [6] 5.22 µM | [7] 2.61 µM | [9] 3.29 µM
inactive: [14]

COc1cc2c(Oc3ccc(-c4cnc(Nc5ccc(F)cc5)n(C)c4=O)cc3F)ccnc2cc1OCCCN1CCOCC1
active: [1] 14.7 µM | [2] 18.5 µM | [3] 2.93 µM | [15] 2.93 µM | [4] 4.65 µM | [5] 3.69 µM | [6] 11.7 µM | [7] 8.27 µM | [8] 4.65 µM | [9] 7.37 µM | [10] 3.69 µM | [11] 3.32 µM | [14] 24.1 µM

CC(=O)OCC(=O)[C@@]1(O)[C@H](C)C[C@H]2[C@@H]3C=C(C)C4=Cc5c(cnn5-c5ccccc5)C[C@]4(C)[C@@H]3[C@@H](O)C[C@@]21C
active: [1] 13.1 µM | [2] 13.1 µM | [3] 4.14 µM | [15] 18.5 µM | [4] 9.27 µM | [5] 13.1 µM | [7] 16.5 µM | [8] 16.5 µM | [9] 14.7 µM | [10] 16.5 µM | [11] 14.8 µM

CC(C)[C@H](C(=O)Nc1ccc(C(=O)NO)cc1)c1ccccc1
active: [1] 1.47 µM | [2] 1.04 µM | [3] 0.737 µM | [4] 0.657 µM | [5] 1.17 µM | [6] 1.65 µM | [7] 0.827 µM | [8] 2.33 µM | [9] 1.85 µM | [10] 2.33 µM
inactive: [11]

Cc1cc(Nc2ncnc3ccc(-c4ccc(CNCCS(C)(=O)=O)o4)cc23)ccc1Oc1ccn2ncnc2c1
active: [1] 0.0657 µM | [2] 16.5 µM | [3] 18.5 µM | [5] 2.33 µM | [11] 20.9 µM
inactive: [15] | [13]

COC(=O)Nc1nc2ccc(C(=O)c3ccc(F)cc3)cc2[nH]1
active: [1] 2.33 µM | [2] 2.61 µM | [3] 1.17 µM | [6] 2.93 µM | [9] 1.85 µM | [10] 2.61 µM
inactive: [13] | [7] | [8] | [11] | [14]
